Residue numbers refer to the chain shown, from its start. In names and notes the source's numbering stands.
B1: 4 (nucleosome)
DNA 1: ATCCTGTCAAGGCCAGGTGCCGAGGCCGCTCAATTGGTCGTAGACAGCTCTAGCACCGCTTAAACGCACGTACGCGCTGTCCCCCGCGTTTTAACCGCCAAGGGGATTACTCCCTAGTCTCCAGGCACGTGTCAGATATATACATCCTGTGAT
DNA 2: ATCACAGGATGTATATATCTGACACGTGCCTGGAGACTAGGGAGTAATCCCCTTGGCGGTTAAAACGCGGGGGACAGCGCGTACGTGCGTTTAAGCGGTGCTAGAGCTGTCTACGACCAATTGAGCGGCCTCGGCACCTGGCCTTGACAGGAT
modifications: reconstituted with mouse histones H2A, H2B, H3.3 and H4
B2: 32 (nucleosome)
DNA 1: ATCCTGGAGAATCCCGGTGCCGAGGCCGCTCAATTCAAGGCCAACAGCTCTAGCACCGCTTAAACGCACGTACGCGCTGTCCCCCGCGTTTTAACCGCCAAGGGGATTACTCCCTAGTCTCCAGGCACGTGTCAGATATATACATCCTGTGAT
DNA 2: ATCACAGGATGTATATATCTGACACGTGCCTGGAGACTAGGGAGTAATCCCCTTGGCGGTTAAAACGCGGGGGACAGCGCGTACGTGCGTTTAAGCGGTGCTAGAGCTGTTGGCCTTGAATTGAGCGGCCTCGGCACCGGGATTCTCCAGGAT
modifications: reconstituted with mouse histones H2A, H2B, H3.3 and H4
B3: 33 (nucleosome)
DNA 1: B2 DNA 1 with C36T, A37C, G39A, C41G, A43C
DNA 2: B2 DNA 2 with T111G, G113C, C115T, T117G, G118A
modifications: reconstituted with mouse histones H2A, H2B, H3.3 and H4
B4: 34 (nucleosome)
DNA 1: B2 DNA 1 with C36G, A37T, A38C, G39A, G40A, C41G, C42G, A43C, A44C, C45A
DNA 2: B2 DNA 2 with G109T, T110G, T111G, G112C, G113C, C114T, C115T, T116G, T117A, G118C
modifications: reconstituted with mouse histones H2A, H2B, H3.3 and H4
B5: 35 (nucleosome)
DNA 1: B2 DNA 1 with C36G, A37G, A38T, G39C, G40A, C41A, C42G, A43G, A44C
DNA 2: B2 DNA 2 with T110G, T111C, G112C, G113T, C114T, C115G, T116A, T117C, G118C
modifications: reconstituted with mouse histones H2A, H2B, H3.3 and H4
B6: 36 (nucleosome)
DNA 1: ATCCTGGAGAATCCCGGTGCCGAGGCCGCTCAATTGGTTCAAGGCCACTCTAGCACCGCTTAAACGCACGTACGCGCTGTCCCCCGCGTTTTAACCGCCAAGGGGATTACTCCCTAGTCTCCAGGCACGTGTCAGATATATACATCCTGTGAT
DNA 2: ATCACAGGATGTATATATCTGACACGTGCCTGGAGACTAGGGAGTAATCCCCTTGGCGGTTAAAACGCGGGGGACAGCGCGTACGTGCGTTTAAGCGGTGCTAGAGTGGCCTTGAACCAATTGAGCGGCCTCGGCACCGGGATTCTCCAGGAT
modifications: reconstituted with mouse histones H2A, H2B, H3.3 and H4
B7: 37 (nucleosome)
DNA 1: B6 DNA 1 with T39C, C40T, A41C, G43A, C45G, A47C, C48A
DNA 2: B6 DNA 2 with G106T, T107G, G109C, C111T, T113G, G114A, A115G
modifications: reconstituted with mouse histones H2A, H2B, H3.3 and H4
B8: 38 (nucleosome)
DNA 1: B2 DNA 1 with C36G, A37G, A38T, G39C, C41T, C45G, A46G, G47C, T49A
DNA 2: B2 DNA 2 with A105T, C107G, T108C, G109C, G113A, C115G, T116A, T117C, G118C
modifications: reconstituted with mouse histones H2A, H2B, H3.3 and H4
B9: 39 (nucleosome)
DNA 1: ATCCTGGAGAATCCCGGTGCCGAGGCCGCTCAATTGGTCGTTCAAGGCCATAGCACCGCTTAAACGCACGTACGCGCTGTCCCCCGCGTTTTAACCGCCAAGGGGATTACTCCCTAGTCTCCAGGCACGTGTCAGATATATACATCCTGTGAT
DNA 2: ATCACAGGATGTATATATCTGACACGTGCCTGGAGACTAGGGAGTAATCCCCTTGGCGGTTAAAACGCGGGGGACAGCGCGTACGTGCGTTTAAGCGGTGCTATGGCCTTGAACGACCAATTGAGCGGCCTCGGCACCGGGATTCTCCAGGAT
modifications: reconstituted with mouse histones H2A, H2B, H3.3 and H4
B10: 40 (nucleosome)
DNA 1: B9 DNA 1 with T42A, C43T, A44C, G46A, C48G, A50C, T51A
DNA 2: B9 DNA 2 with A103T, T104G, G106C, C108T, T110G, G111A, A112T
modifications: reconstituted with mouse histones H2A, H2B, H3.3 and H4
B11: 41 (nucleosome)
DNA 1: B6 DNA 1 with T39C, C40G, A41T, G44T, C46A, C48G, T49G, T51C
DNA 2: B6 DNA 2 with A103G, A105C, G106C, G108T, C110A, T113A, G114C, A115G
modifications: reconstituted with mouse histones H2A, H2B, H3.3 and H4
B12: 42 (nucleosome)
DNA 1: ATCCTGGAGAATCCCGGTGCCGAGGCCGCTCAATTGGTCGTAGATCAAGGCCACACCGCTTAAACGCACGTACGCGCTGTCCCCCGCGTTTTAACCGCCAAGGGGATTACTCCCTAGTCTCCAGGCACGTGTCAGATATATACATCCTGTGAT
DNA 2: ATCACAGGATGTATATATCTGACACGTGCCTGGAGACTAGGGAGTAATCCCCTTGGCGGTTAAAACGCGGGGGACAGCGCGTACGTGCGTTTAAGCGGTGTGGCCTTGATCTACGACCAATTGAGCGGCCTCGGCACCGGGATTCTCCAGGAT
modifications: reconstituted with mouse histones H2A, H2B, H3.3 and H4
B13: 43 (nucleosome)
DNA 1: B12 DNA 1 with T45C, C46T, A47C, G49A, C51G, A53C, C54A
DNA 2: B12 DNA 2 with G100T, T101G, G103C, C105T, T107G, G108A, A109G
modifications: reconstituted with mouse histones H2A, H2B, H3.3 and H4
B14: 44 (nucleosome)
DNA 1: B12 DNA 1 with T45C, C46A, A47T, A48C, G49A, G50A, C51G, C52G, A53C
DNA 2: B9 DNA 2 with C101G, T102C, A103C, G105T, C107A, C108T, T109G, G111C, A112T
modifications: reconstituted with mouse histones H2A, H2B, H3.3 and H4
B15: 45 (nucleosome)
DNA 1: B9 DNA 1 with T42A, C43G, A45C, G46A, C48T, T51A, A52G, A55C, C56A
DNA 2: B9 DNA 2 with G98T, T99G, T102C, A103T, G106A, C108T, T109G, G111C, A112T
modifications: reconstituted with mouse histones H2A, H2B, H3.3 and H4

Legend:
[1] = target: NR5A2 wild type;histone octamer (Homo sapiens;, UniProt O00482;C0HKE1;Q6ZWY9;P84244;P62806 1-541;2-130;2-126;2-136;2-103, |); assay: SeEN-seq (EMSA of nucleosome library followed by sequencing); 0.8 uM human NR5A2; 20 mM Tris-HCl pH 7.5, 120 mM NaCl, 1 mM MgCl2, 10 uM ZnCl2, 1 mM DTT, 100 ug/ml BSA, room temperature, 30 min; 0.1 uM nucleosome library; high values mean tight binding
[2] = target: mouse Nr5a2 wild type;histone octamer (Mus musculus;, UniProt P45448;C0HKE1;Q6ZWY9;P84244;P62806 1-560;2-130;2-126;2-136;2-103, |); assay: SeEN-seq (EMSA of nucleosome library followed by sequencing); 1.2 uM mouse Nr5a2; 20 mM Tris-HCl pH 7.5, 120 mM NaCl, 1 mM MgCl2, 10 uM ZnCl2, 1 mM DTT, 100 ug/ml BSA, room temperature, 30 min; 0.1 uM nucleosome library; high values mean tight binding

Row | Binder | binding signal [1] | binding signal [2]
1 | B1 | 4.82 log2 enrichment (bound/unbound, relative to Widom 601) | 3.77 log2 enrichment (bound/unbound, relative to Widom 601)
2 | B2 | 1.82 log2 enrichment (bound/unbound, relative to Widom 601) | 1.7 log2 enrichment (bound/unbound, relative to Widom 601)
3 | B3 | 2.48 log2 enrichment (bound/unbound, relative to Widom 601) | 2.25 log2 enrichment (bound/unbound, relative to Widom 601)
4 | B4 | 1.32 log2 enrichment (bound/unbound, relative to Widom 601) | 1.03 log2 enrichment (bound/unbound, relative to Widom 601)
5 | B5 | 0.694 log2 enrichment (bound/unbound, relative to Widom 601) | 0.841 log2 enrichment (bound/unbound, relative to Widom 601)
6 | B6 | 0.81 log2 enrichment (bound/unbound, relative to Widom 601) | 0.77 log2 enrichment (bound/unbound, relative to Widom 601)
7 | B7 | 0.722 log2 enrichment (bound/unbound, relative to Widom 601) | 0.546 log2 enrichment (bound/unbound, relative to Widom 601)
8 | B8 | 0.852 log2 enrichment (bound/unbound, relative to Widom 601) | 0.628 log2 enrichment (bound/unbound, relative to Widom 601)
9 | B9 | 0.783 log2 enrichment (bound/unbound, relative to Widom 601) | 0.704 log2 enrichment (bound/unbound, relative to Widom 601)
10 | B10 | 0.693 log2 enrichment (bound/unbound, relative to Widom 601) | 0.706 log2 enrichment (bound/unbound, relative to Widom 601)
11 | B11 | 2.28 log2 enrichment (bound/unbound, relative to Widom 601) | 1.87 log2 enrichment (bound/unbound, relative to Widom 601)
12 | B12 | 2.74 log2 enrichment (bound/unbound, relative to Widom 601) | 2.07 log2 enrichment (bound/unbound, relative to Widom 601)
13 | B13 | 2.58 log2 enrichment (bound/unbound, relative to Widom 601) | 1.55 log2 enrichment (bound/unbound, relative to Widom 601)
14 | B14 | 2.41 log2 enrichment (bound/unbound, relative to Widom 601) | 1.31 log2 enrichment (bound/unbound, relative to Widom 601)
15 | B15 | 0.761 log2 enrichment (bound/unbound, relative to Widom 601) | 0.671 log2 enrichment (bound/unbound, relative to Widom 601)

Reference: article PMC11102866, “Nucleosome-bound NR5A2 structure reveals pioneer factor mechanism by DNA minor groove anchor competition”
